# Results reported in PMC4336329 (PLoS ONE, 2015).
# The campaign covered roughly 310,000 compounds. About 14,000 (4.5%) showed an effect of 50% or more. The effect is printed as a negative number. The entries come from a sample that favours strong results as a whole.
# Molecular target: human ether-à-go-go-related gene (hERG) potassium channel (human, UniProt Q12809)
# Experiment: primary screen, population patch clamp on CHO cells stably expressing hERG; higher = less effect of the substance
# 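Further: peak tail current of the secondary pulse compared with the same well before compound.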
# Sequence of human ether-à-go-go-related gene (hERG) potassium channel (Q12809 whole entry, looked up): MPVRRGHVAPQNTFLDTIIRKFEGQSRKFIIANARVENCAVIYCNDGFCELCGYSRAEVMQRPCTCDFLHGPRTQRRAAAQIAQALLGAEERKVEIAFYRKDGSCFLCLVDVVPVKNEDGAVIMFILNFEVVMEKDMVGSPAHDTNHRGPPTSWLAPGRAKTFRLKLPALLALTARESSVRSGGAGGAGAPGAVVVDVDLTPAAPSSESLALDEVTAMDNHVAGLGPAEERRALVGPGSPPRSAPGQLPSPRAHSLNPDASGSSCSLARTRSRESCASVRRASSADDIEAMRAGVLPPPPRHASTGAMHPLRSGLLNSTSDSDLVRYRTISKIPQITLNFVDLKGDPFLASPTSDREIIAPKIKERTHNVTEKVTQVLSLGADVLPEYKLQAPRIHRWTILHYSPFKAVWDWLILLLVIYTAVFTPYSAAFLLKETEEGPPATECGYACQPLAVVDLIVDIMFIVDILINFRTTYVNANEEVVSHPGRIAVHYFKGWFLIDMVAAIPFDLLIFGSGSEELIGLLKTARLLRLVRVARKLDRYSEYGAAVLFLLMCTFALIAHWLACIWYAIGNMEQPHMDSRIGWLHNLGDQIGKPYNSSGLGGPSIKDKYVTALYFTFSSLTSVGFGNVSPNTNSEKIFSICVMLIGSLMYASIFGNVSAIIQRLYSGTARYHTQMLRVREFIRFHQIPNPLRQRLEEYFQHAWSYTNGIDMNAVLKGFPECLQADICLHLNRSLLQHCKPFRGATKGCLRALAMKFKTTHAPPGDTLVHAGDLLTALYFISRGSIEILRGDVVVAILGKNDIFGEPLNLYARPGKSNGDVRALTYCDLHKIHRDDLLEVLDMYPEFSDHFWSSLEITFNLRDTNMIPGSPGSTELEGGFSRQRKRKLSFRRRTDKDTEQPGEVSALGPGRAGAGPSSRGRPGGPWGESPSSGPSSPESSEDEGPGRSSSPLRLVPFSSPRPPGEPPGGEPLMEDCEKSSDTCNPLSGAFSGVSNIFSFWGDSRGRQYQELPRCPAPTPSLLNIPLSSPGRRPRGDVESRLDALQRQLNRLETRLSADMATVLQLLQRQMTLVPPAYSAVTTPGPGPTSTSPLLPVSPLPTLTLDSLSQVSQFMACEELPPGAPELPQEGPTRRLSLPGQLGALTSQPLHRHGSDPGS
row,Structure (SMILES),"hERG current change (%, negative = inhibition) at 10uM [%]"
1,C=C[C@H]1CN2CC[C@H]1C[C@@H]2[C@@H](O)c1ccnc2ccccc12,-57.1
2,COc1ccc(NC(=O)Cc2ccccc2)cc1,4.36
3,O=C(Nc1cc(S(=O)(=O)N2CCCCC2)ccc1Cl)C1=NN(c2ccccc2)C(=O)CC1,12.6
4,COc1ccc(/C=N/N=C2\SC(CC(=O)O)C(=O)N2c2ccccc2)c(OC)c1 (stereo not drawn),4.13
5,O=C1OCCC1Sc1nc2ccccc2n1Cc1ccccc1 (stereo not drawn),-46.3
6,COc1ccc(-n2c3c(c(=O)[nH]c2=O)C(NC(=O)c2ccncc2)(C(F)(F)F)C(=O)N3)cc1 (stereo not drawn),18.1
7,O=C1N/C(=N/c2ccccn2)SC1Cc1ccccc1 (stereo not drawn),-13.7
8,CCOC(=O)c1ccccc1NC(=O)COC(=O)C1CCCC1,-2.49
9,Cc1ccc2c(c1)N(Cc1cccc(C#N)c1)C=NS2(=O)=O,9.38
10,CCc1cc(Br)ccc1N1C(=O)C2CC=CCC2C1=O (stereo not drawn),5.21
11,C/C(=C\c1ccccc1)CN1CCN(C)CC1,16.2
12,O=C(Nc1ccc2ccccc2c1)c1ccc(NS(=O)(=O)c2ccc(Br)s2)cc1,12
13,CC(O)c1nc2ccccc2n1CC(=O)Nc1ccc2c(c1)OCCO2 (stereo not drawn),-4.28
14,COCCCn1c(SCC(=O)NC2CCCC2)nnc1-c1ccco1,9.39
15,O=C(Nc1ccc(Cl)cc1)OCc1cc(-c2ccccc2Cl)on1,7.51
16,CC1(C)CC(=O)C(C=NCC(N)=O)=C(O)C1,-19.5
17,CC(C)(C)NC(=O)[C@@H]1C[C@@H]2CCCC[C@@H]2CN1C[C@@H](O)[C@H](Cc1ccccc1)NC(=O)[C@H](CC(N)=O)NC(=O)c1ccc2ccccc2n1,-9.59
18,COc1cc(/C=C/C(=O)O)ccc1OCc1ccc([N+](=O)[O-])cc1,21.8
19,CCNc1nc(NCC)n2c(SCc3ccc(F)cc3)nnc2n1,-20.1
20,O=C(CN1C(=O)C2C3C=CC(C3)C2C1=O)N1CC=C(c2ccccc2)CC1 (stereo not drawn),-10.1
21,Cc1ccc2[nH]c3c(=O)n(Cc4ccccn4)cnc3c2c1,-1.6
22,COc1ccc(-c2nc(CSCC(=O)N3CCC(C(N)=O)CC3)c(C)o2)cc1OC,-0.184
23,C=C(C)C1Cc2c(C)nn(-c3ccccn3)c2C1 (stereo not drawn),11
24,O=C(C1CCN(S(=O)(=O)c2ccc(Cl)cc2)CC1)N1CCCCCCC1,-16.1
25,Cc1ccccc1NC(=O)Cn1c(C)nc2ccc(N)cc2c1=O,7.11
26,Cc1cccc(C(=O)Oc2csc(=S)n2C(=O)c2cccc(C)c2)c1,6.76

row,Structure (SMILES),"hERG current change (%, negative = inhibition) at 10uM [%]"
1,CCOc1ccc(NC(=O)CN(C)C(=O)c2cccnc2Sc2ccc(C)c(C)c2)cc1OCC,0.0885
2,N#Cc1ccccc1OCC(=O)NCC1(N2CCCCC2)CCCCC1,-29.4
3,CCOc1ccc(N2CC(C(=O)NCc3ccccc3)CC2=O)cc1 (stereo not drawn),-12.3
4,Cl.Clc1ccc(CN2C3=NCCCN3c3ccccc32)c(Cl)c1,-66
5,CN1CC(C(=O)c2ccc(Cl)cc2)C(c2ccc(N(C)C)cc2)C1 (stereo not drawn),-57.9
6,CCNc1nc(NCC)nc(SCCOc2ccc(C)cc2)n1,-40.6
7,CC1(C)CC(=O)C(C=NCC2CCN(C(=S)Nc3cccc(Cl)c3)CC2)=C(O)C1,-62.4
8,COc1ccccc1-c1c(C)nn2c(N3CCN(c4ccccc4OC)CC3)cc(C)nc12,3.75
9,CCOC(=O)[C@@H]1[C@H]2COc3ccc(Br)cc3[C@@H]2N2C(=O)N(c3ccc(C)cc3)C(=O)[C@]12C,5.6
10,N=c1c2c(-c3ccccc3)c(-c3ccccc3)n(Cc3ccccc3)c2ncn1CCCn1ccnc1,-71.2
11,COc1cc2c(C(=O)N3CCN(c4cccc(Cl)c4)CC3)cn(C)c(=O)c2cc1OC,-53.1
12,Cc1ccccc1OCC(=O)N1CCCCCCC1,1.22
13,O=C(COC(=O)c1ccco1)NCc1cccs1,12.4
14,CCOc1cccc(CN2CCN(CCCc3ccccc3)C(CCO)C2)c1O (stereo not drawn),-76.3
15,Cc1cc(N(CN2CCCC2=O)C(=O)c2ccc(OC(C)C)cc2)no1,-2.94
16,CCN(C(=O)c1sc(N)c(C#N)c1C)C1CCCCC1,9.21
17,CCN(CC)CCCNC(=O)c1c(O)c2ccccc2n(Cc2ccccc2)c1=O.Cl,-63.8
18,O=C(Nc1cc2c(cc1Br)OCCO2)c1cccnc1,1.58
19,Cc1ccccc1/C=C1\SC(=S)N(/N=C/c2cc([N+](=O)[O-])ccc2O)C1=O,8.13
20,Cc1c(C(=O)NCC(C)C)sc2nc(-c3ccc(F)cc3)cn12,-5.46
21,O=C(CCC(=O)N1CCOc2ccccc21)N1CCOCC1,-5.85
22,O=C(Nc1ccc(Cl)cc1)N(Cc1cccnc1)Cc1ccco1,-63.9
23,Clc1c(-c2nnc3n2CCC3)sc2ccccc12,10.4
24,COc1ccc(C(=O)CN(C(=O)c2ccc(Cl)cc2)N2C(=O)C3CCCCC3C2=O)cc1 (stereo not drawn),-6.63
25,COc1ccccc1N1CCN(C(CNS(=O)(=O)c2ccccc2)c2cccnc2)CC1 (stereo not drawn),-7.98
